Assay results published in the supplement of paper PMC10849652.
Of roughly 7,900 targets only a part is listed; those with a hit were picked by preference. About 0.6% of all pairs of compound and target were hits. Values without a mark were called inactive.

Key:
Assay in all cases: log2 fold change, soluble protein after heating vs DMSO (PISA); higher = thermal stabilisation; K562 cells, 10 uM, 30 min; active = over 0.2 and 3.5 SD of the protein, either way, in both replicates (recomputed)
[1] = compound: CC[C@@H]1C(=O)N(C)c2cnc(Nc3ccc(C(=O)NC4CCN(C)CC4)cc3OC)nc2N1C1CCCC1
In short: (§1)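 K562 cells at 2×10^6 cells/mL were exposed to 10 μM compound for 30 min, then aliquots were heated for 3 min across 48°C-58°C, pooled, and extracted in PBS containing 0.5% NP-40 at 4°C. The supernatant after 21,000xg for 90 min was taken as soluble protein and measured by TMTpro 16plex LC-MS/MS with channel sums equalised. Thermal stability is reported relative to control samples, with values from duplicates. Fold changes are given on a log2 scale.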

volasertib = compound: CC[C@@H]1C(=O)N(C)c2cnc(Nc3ccc(C(=O)N[C@H]4CC[C@H](N5CCN(CC6CC6)CC5)CC4)cc3OC)nc2N1C(C)C [volasertib]
In short: as §1

[2] = compound: CC[C@H](C)N1C=C(C2=C(C=C(C=C21)C3=CN=C(C=C3)N4CCNCC4)C(=O)NCC5=C(C=C(NC5=O)C)C)C
In short: as §1

epoxomicin = compound: CC[C@H](C)[C@@H](C(=O)N[C@@H]([C@@H](C)O)C(=O)N[C@@H](CC(C)C)C(=O)[C@]1(CO1)C)NC(=O)[C@H]([C@@H](C)CC)N(C)C(=O)C [epoxomicin]
In short: as §1

[3] = compound: CCn1c(C(=O)N(C2CC2)C2CC2)cc2c3c(ncn3C)c(Nc3cc(C)n(C)n3)nc21
In short: as §1

[4] = compound: CCn1cc(-c2ccnc3[nH]c(-c4cccc(CN(C)C)c4)cc23)c(-c2ccc(NC(=O)N(C)C)cc2)n1
In short: as §1

[5] = compound: CN(C)CC(=O)Nc1ccc2[nH]c(=O)c3ccccc3c2c1
In short: as §1

rosiglitazone = compound: CN(CCOC1=CC=C(C=C1)C[C@H]2C(=O)NC(=O)S2)C3=CC=CC=N3 (racemic) [rosiglitazone]
In short: as §1

[6] = compound: CN1C2=C(C3=C1C(=O)N(N=C3)CC4=CC(=CC=C4)N)SC(=C2)S(=O)C
In short: as §1

[7] = compound: CN1CCC(CNc2ccc3ncc(-c4cccc(OC(F)(F)F)c4)n3n2)CC1
In short: as §1

saracatinib = compound: CN1CCN(CCOc2cc(OC3CCOCC3)c3c(Nc4c(Cl)ccc5c4OCO5)ncnc3c2)CC1 [saracatinib]
In short: as §1

sotrastaurin = compound: CN1CCN(c2nc(C3=C(c4c[nH]c5ccccc45)C(=O)NC3=O)c3ccccc3n2)CC1 [sotrastaurin]
In short: as §1

alvocidib = compound: CN1CC[C@H](c2c(O)cc(O)c3c(=O)cc(-c4ccccc4Cl)oc23)[C@H](O)C1 [alvocidib]
In short: as §1

Tubastatin A = compound: CN1CCc2c(c3ccccc3n2Cc2ccc(C(=O)NO)cc2)C1 [Tubastatin A]
In short: as §1

[8] = compound: CNC(=O)C1=CC=CC=C1NC2=NC(=NC=C2Cl)NC3=C(C=C(C=C3)N4CCOCC4)OC
In short: as §1

defactinib = compound: CNC(=O)c1ccc(Nc2ncc(C(F)(F)F)c(NCc3nccnc3N(C)S(C)(=O)=O)n2)cc1 [defactinib]
In short: as §1

rucaparib = compound: CNCc1ccc(-c2[nH]c3cc(F)cc4c3c2CCNC4=O)cc1 [rucaparib]
In short: as §1

[9] = compound: CNc1nc(-c2ccc3c(N)n[nH]c3c2)cc(N2C[C@@H](C(=O)NC3CCCCC3)CC[C@H]2C)n1
In short: as §1

encorafenib = compound: COC(=O)N[C@@H](C)CNc1nccc(-c2cn(C(C)C)nc2-c2cc(Cl)cc(NS(C)(=O)=O)c2F)n1 [encorafenib]
In short: as §1

[10] = compound: COC(=O)[C@H](CCSC)NC(=O)C1=C(C=C(C=C1)NC[C@H](CS)N)C2=CC=CC=C2
In short: as §1

UniProt P03905, sequence (P03905 whole entry, looked up): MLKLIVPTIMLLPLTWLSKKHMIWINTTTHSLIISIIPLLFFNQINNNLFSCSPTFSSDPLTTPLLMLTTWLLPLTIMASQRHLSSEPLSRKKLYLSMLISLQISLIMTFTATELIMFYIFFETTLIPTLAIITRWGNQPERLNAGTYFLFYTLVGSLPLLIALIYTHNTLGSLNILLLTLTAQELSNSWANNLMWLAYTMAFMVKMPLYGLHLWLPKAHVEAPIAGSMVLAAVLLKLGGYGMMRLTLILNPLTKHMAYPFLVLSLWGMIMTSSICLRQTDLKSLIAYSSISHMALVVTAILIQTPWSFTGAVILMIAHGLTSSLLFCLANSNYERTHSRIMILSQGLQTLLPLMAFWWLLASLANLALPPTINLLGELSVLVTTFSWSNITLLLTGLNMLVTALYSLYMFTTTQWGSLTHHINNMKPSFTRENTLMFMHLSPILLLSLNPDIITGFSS
UniProt Q15021, sequence (Q15021 whole entry, looked up): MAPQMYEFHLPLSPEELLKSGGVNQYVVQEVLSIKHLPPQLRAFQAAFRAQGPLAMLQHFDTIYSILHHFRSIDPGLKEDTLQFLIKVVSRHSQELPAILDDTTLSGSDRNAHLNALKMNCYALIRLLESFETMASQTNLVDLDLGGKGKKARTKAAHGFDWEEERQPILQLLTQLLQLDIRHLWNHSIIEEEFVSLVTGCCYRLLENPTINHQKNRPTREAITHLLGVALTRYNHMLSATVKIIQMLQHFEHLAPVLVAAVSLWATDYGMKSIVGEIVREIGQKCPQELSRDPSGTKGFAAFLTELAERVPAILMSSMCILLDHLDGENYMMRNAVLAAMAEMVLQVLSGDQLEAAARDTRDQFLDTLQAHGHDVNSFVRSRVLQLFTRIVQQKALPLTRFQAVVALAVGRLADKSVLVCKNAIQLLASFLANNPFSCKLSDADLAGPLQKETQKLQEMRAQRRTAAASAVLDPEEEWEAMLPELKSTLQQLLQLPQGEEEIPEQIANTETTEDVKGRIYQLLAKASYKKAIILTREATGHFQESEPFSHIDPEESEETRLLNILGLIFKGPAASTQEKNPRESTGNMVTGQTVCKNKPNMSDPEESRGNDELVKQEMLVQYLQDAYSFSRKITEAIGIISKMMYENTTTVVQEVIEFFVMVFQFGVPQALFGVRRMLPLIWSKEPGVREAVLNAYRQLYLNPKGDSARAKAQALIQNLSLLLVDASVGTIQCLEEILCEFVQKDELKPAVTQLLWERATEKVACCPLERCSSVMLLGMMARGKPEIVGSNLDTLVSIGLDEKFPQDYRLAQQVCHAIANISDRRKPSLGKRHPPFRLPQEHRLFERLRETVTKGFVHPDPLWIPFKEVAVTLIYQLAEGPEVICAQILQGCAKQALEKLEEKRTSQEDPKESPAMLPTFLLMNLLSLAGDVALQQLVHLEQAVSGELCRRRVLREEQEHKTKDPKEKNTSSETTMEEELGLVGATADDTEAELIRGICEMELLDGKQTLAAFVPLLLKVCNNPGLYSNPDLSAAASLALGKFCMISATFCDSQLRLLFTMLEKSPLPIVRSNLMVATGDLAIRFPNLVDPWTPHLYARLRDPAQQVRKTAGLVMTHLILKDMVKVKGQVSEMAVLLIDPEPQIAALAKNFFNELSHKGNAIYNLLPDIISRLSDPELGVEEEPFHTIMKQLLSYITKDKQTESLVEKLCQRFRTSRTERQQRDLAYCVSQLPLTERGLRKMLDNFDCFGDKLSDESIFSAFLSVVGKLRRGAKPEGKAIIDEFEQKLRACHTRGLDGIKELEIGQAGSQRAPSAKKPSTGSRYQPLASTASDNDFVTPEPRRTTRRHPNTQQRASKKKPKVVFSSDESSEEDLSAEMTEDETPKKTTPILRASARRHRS
UniProt P46934, sequence (P46934 whole entry, looked up): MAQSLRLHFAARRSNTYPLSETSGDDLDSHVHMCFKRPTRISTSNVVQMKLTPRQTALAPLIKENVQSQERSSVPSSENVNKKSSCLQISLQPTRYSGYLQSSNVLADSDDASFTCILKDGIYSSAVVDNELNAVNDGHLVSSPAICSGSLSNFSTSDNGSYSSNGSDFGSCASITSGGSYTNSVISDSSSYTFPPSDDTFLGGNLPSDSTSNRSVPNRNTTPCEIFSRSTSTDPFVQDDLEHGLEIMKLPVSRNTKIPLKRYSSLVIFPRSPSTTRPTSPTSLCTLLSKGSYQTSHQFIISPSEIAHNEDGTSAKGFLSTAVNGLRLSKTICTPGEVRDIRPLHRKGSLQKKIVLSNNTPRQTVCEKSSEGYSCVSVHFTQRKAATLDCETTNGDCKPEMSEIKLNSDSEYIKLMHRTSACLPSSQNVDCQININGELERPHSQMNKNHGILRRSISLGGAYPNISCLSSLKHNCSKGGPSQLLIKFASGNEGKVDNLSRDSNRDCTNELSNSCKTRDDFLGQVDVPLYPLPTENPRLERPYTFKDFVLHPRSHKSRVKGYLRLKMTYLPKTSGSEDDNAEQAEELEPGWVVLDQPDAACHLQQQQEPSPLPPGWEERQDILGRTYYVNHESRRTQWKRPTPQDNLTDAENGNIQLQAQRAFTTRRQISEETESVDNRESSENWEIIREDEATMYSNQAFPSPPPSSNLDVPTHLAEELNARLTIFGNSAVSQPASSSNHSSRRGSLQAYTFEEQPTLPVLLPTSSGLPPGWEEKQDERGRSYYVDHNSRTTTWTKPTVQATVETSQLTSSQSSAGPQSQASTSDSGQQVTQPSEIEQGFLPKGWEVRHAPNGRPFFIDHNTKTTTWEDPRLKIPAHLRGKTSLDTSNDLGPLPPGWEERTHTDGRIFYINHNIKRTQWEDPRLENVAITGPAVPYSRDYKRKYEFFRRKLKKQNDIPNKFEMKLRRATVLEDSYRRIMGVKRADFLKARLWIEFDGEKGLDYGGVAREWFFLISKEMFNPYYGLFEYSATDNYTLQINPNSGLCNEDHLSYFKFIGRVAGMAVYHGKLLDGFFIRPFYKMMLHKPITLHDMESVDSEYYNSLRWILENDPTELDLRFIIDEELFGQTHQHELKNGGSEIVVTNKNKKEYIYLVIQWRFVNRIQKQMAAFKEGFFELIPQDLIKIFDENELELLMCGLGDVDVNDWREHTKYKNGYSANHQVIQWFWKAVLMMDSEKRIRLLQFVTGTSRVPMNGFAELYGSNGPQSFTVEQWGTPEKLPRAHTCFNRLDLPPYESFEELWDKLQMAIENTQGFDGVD
UniProt Q96D46, sequence (Q96D46 whole entry, looked up): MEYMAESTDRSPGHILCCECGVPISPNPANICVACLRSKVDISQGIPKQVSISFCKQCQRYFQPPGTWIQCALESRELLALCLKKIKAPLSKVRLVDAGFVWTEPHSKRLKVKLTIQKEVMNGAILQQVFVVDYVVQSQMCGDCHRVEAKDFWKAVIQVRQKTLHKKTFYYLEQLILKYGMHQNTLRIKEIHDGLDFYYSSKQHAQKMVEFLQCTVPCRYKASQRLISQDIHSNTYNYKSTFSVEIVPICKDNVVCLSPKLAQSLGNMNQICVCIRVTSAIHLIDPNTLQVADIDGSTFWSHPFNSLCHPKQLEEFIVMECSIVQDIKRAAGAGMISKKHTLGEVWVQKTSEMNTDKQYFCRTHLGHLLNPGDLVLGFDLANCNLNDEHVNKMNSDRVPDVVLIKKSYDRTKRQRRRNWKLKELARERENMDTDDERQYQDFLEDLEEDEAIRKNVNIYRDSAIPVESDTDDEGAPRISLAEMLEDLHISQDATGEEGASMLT
UniProt P49116, sequence (P49116 whole entry, looked up): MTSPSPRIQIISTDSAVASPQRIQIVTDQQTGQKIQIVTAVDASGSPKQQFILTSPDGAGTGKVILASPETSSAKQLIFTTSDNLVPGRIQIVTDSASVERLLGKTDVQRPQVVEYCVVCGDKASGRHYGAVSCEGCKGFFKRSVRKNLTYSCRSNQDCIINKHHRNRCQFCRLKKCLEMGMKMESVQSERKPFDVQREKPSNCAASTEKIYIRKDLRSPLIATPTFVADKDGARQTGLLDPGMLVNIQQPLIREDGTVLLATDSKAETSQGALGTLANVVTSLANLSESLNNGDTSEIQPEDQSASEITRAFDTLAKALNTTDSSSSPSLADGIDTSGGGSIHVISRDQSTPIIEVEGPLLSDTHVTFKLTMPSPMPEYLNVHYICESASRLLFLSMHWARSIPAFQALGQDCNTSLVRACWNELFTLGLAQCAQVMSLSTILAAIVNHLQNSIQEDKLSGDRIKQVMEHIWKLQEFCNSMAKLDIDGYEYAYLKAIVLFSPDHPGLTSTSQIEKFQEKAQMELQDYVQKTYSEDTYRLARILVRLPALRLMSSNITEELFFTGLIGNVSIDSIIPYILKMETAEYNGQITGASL
UniProt Q9Y314, sequence (Q9Y314 whole entry, looked up): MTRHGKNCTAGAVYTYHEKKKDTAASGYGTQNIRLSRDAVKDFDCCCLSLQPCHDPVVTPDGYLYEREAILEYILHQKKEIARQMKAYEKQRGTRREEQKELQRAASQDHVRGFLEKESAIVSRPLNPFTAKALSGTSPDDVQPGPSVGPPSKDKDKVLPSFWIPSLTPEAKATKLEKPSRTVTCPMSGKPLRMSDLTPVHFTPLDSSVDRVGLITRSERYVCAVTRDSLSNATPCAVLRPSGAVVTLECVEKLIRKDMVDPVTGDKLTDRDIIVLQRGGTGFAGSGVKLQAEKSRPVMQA
UniProt O75251, sequence (O75251 whole entry, looked up): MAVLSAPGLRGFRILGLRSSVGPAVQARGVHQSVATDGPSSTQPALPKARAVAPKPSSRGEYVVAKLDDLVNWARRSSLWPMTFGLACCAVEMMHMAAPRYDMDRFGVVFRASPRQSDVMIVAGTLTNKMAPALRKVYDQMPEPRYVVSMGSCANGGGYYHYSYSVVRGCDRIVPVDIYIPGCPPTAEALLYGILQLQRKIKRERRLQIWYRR

| Target | log2 fold change [1] | log2 fold change (volasertib) | log2 fold change [2] | log2 fold change (epoxomicin) | log2 fold change [3] | log2 fold change [4] | log2 fold change [5] | log2 fold change (rosiglitazone) | log2 fold change [6] | log2 fold change [7] | log2 fold change (saracatinib) | log2 fold change (sotrastaurin) | log2 fold change (alvocidib) | log2 fold change (Tubastatin A) | log2 fold change [8] | log2 fold change (defactinib) | log2 fold change (rucaparib) | log2 fold change [9] | log2 fold change (encorafenib) | log2 fold change [10] |
| --- | --- | --- | --- | --- | --- | --- | --- | --- | --- | --- | --- | --- | --- | --- | --- | --- | --- | --- | --- | --- |
| NMD3 (UniProt Q96D46) | 0.103 | 0.151 | -0.009 | 0.042 | -0.029 | -0.163 | 0.04 | 0.064 | -0.138 | 0.114 | 0.043 | 0.02 | -0.012 | 0.07 | 0.088 | 0.06 | -0.181 | 0.003 | 0.028 | -0.052 |
| NFATC2 (UniProt Q13469) | -0.098 | -0.281 | 0.19 | -0.001 | 0.045 | -0.197 | 0.065 | 0.191 | 0.039 | -0.102 | -0.128 | -0.166 | -0.199 | 0.118 | 0.007 | -0.14 | -0.047 | -0.382 (active) | 0.101 | 0.071 |
| NR2C2 isoform 2 (UniProt P49116) | 0.051 | -0.102 | 0.055 | 0.036 | -0.015 | 0.049 | -0.069 | 0.022 | 0.036 | 0.046 | 0.052 | -0.041 | 0.077 | -0.013 | 0.005 | 0.001 | 0.071 | -0.044 | 0.053 | 0.028 |
| NNT (UniProt Q13423) | 0 | 0.013 | 0.036 | 0.023 | -0.018 | -0.073 | 0.015 | 0.042 | -0.097 | -0.008 | 0.005 | 0 | -0.024 | -0.01 | 0.017 | -0.009 | -0.053 | -0.036 | -0.001 | -0.014 |
| OSBP (UniProt P22059) | 0.056 | 0.377 (active) | 0.032 | 0.053 | -0.101 | -0.087 | 0.013 | 0.038 | -0.064 | 0.061 | -0.051 | -0.147 | -0.028 | 0.037 | 0.062 | -0.066 | -0.11 | 0.062 | -0.006 | -0.001 |
| NCAPD2 (UniProt Q15021) | -0.131 | -0.486 (active) | 0.081 | 0.019 | -0.085 | 0 | 0.075 | 0.023 | 0.044 | -0.098 | -0.052 | -0.145 | -0.029 | 0.012 | 0.111 | -0.052 | 0.142 | 0.008 | 0.11 | -0.025 |
| NCOR1 (UniProt O75376) | -0.034 | -0.021 | 0.142 | 0.07 | -0.066 | 0.046 | 0.048 | 0.044 | 0.033 | -0.045 | 0.074 | -0.094 | -0.179 | -0.009 | -0.041 | -0.113 | 0.012 | -0.02 | 0 | 0.007 |
| NA, A0A096LPI6 | 0.023 | 0.044 | -0.056 | -0.017 | 0.042 | 0.029 | -0.002 | -0.019 | -0.03 | 0.016 | 0.05 | 0.017 | -0.02 | -0.037 | 0.005 | 0 | 0.007 | -0.055 | -0.009 | 0.019 |
| OXA1L (UniProt Q15070) | -0.067 | -0.014 | -0.015 | -0.046 | 0.013 | -0.012 | -0.019 | 0.016 | -0.027 | -0.221 (active) | 0.018 | 0.003 | -0.01 | -0.036 | 0.004 | 0.005 | -0.029 | -0.054 | -0.027 | 0.031 |
| MT-ND4 (UniProt P03905) | 0 | -0.102 | -0.028 | 0 | -0.071 | 0.391 (active) | -0.025 | 0.159 | -0.065 | 0.029 | 0.048 | -0.025 | -0.022 | 0.061 | 0.053 | -0.143 | -0.077 | -0.145 | 0.058 | 0.057 |
| NOSIP (UniProt Q9Y314) | -0.373 | -1.06 (active) | 0.151 | 0.104 | -0.129 | -0.017 | 0.196 | 0.052 | 0.109 | 0.097 | -0.045 | -0.28 | -0.098 | 0.199 | 0.05 | -0.199 | 0.003 | -0.106 | 0.181 | -0.182 |
| MRPL47 (UniProt Q9HD33) | 0.094 | -0.038 | 0.044 | 0.061 | -0.021 | 0.235 | -0.036 | -0.027 | 0.071 | -0.325 | -0.168 | -0.024 | 0.113 | 0.081 | -0.028 | 0.151 | -0.122 | 0.17 | 0.063 | -0.022 |
| NDUFS7 (UniProt O75251) | -0.043 | -0.042 | 0.003 | -0.007 | -0.009 | -0.005 | 0.012 | 0.053 | -0.029 | -0.327 (active) | -0.047 | 0.014 | -0.011 | -0.001 | -0.038 | -0.016 | -0.004 | -0.048 | 0.024 | 0.002 |
| NACC1 (UniProt Q96RE7) | -0.32 | -0.616 (active) | 0.112 | 0.002 | -0.079 | -0.022 | 0.033 | 0.095 | 0 | -0.259 | -0.055 | -0.141 | -0.26 | 0.034 | -0.063 | -0.312 | 0.01 | -0.006 | 0.13 | -0.021 |
| NEDD4 isoform 4 (UniProt P46934) | -0.102 | -0.521 (active) | 0.008 | 0.008 | 0 | -0.031 | 0.015 | 0.065 | -0.01 | 0.049 | 0.116 | -0.026 | -0.09 | 0.037 | 0.041 | -0.108 | -0.099 | -0.026 | 0.049 | -0.009 |
| MRPS27 isoform 2 (UniProt Q92552) | -0.02 | -0.041 | 0.132 | 0.052 | -0.033 | -0.046 | 0.019 | 0.05 | 0.047 | -0.001 | -0.107 | -0.089 | -0.078 | 0.06 | 0.071 | -0.012 | 0.069 | 0.108 | 0.109 | -0.045 |
